Most compounds without a hit are left out; they make up all but 4.8% or so of the library.
ssDAF12 agonist: S. stercoralis DAF-12 activation, primary screen; HEK293 ssDAF-12/GRIP1 lit1-tk-luc reporter, luminescence; % of 3 µM dafachronic acid response; activation, % at 6.8 µM; actives 1% (n = 370,000); AID 652126;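 active = activation above the mean over all tested compounds plus 3 SD, cut at about 0.9% in these data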;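 also: 0% = DMSO-only wells and 100% = 3 µM delta7-dafachronic acid wells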
hcDAF-12 act: H. contortus DAF-12 activation, primary screen; activation, % at 6.8 µM; actives 1.4% (n = 370,000); HEK293 hcDAF-12 lit1-tk-luc reporter, luminescence; 0% DMSO, 100% Δ7-dafachronic acid;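 active = activation above the mean of all tested compounds plus 3 SD, cut at about 5.5% in these data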;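 also: 100% = response to 3 µM Δ7-dafachronic acid high control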
hgDAF12 agonist: activates the H. glycines DAF-12 receptor ligand-binding domain. HEK293 GAL4-hgDAF12 UAS-luciferase reporter, agonist luminescence; normalized to butyrate control. activation, % at 6.8 µM. actives 1.8% (n = 370,000). AID 687014;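 active = activation above a cutoff set at the mean of all screened compounds plus 3 SD, cut at about 10% in these data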;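 also: 0% = DMSO wells and 100% = sodium butyrate wells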
DAX1 inh-1: DAX1 (NR0B1) inhibition, primary screen | HEK293T StAR-luciferase reporter, SF-1/DAX-1 repression relief | inhibition, % at 6.8 µM | actives 1.1% (n = 370,000) | AID 652010;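 active = inhibition above the mean over all tested compounds plus 3 SD, cut at about 3.6% in these data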;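 also: 0% = DAX-1 cells with DMSO and 100% = cells lacking DAX-1 with DMSO; higher inhibition means more luminescence from relief of DAX-1 repression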
SMARCA2 act: SMARCA2 function activation, primary screen; MG213 cells, MMTV-luciferase reporter, dexamethasone, overnight; activation, % at 9.1 µM; actives 1% (n = 370,000); in the data active = activation above about 7.8%;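 also: 0% = vehicle wells and 100% = reference activator wells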
DAX1 inh-2: NR0B1 (DAX1) inhibition; inhibition, % at 6.75 µM; actives 0.99% (n = 340,000); HEK293 Gal4-DAX1 luciferase reporter, luminescence; AID 504766; P51843;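 active = inhibition above the mean over all tested compounds plus 3 SD, cut at about 4.2% in these data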;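 also: 0% = DAX1-transfected cells with DMSO and 100% = empty-vector control cells with DMSO; inhibition shows as a rise in luminescence from relieved DAX1 repression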
Target sequence (P51843 207-470 limits assumed): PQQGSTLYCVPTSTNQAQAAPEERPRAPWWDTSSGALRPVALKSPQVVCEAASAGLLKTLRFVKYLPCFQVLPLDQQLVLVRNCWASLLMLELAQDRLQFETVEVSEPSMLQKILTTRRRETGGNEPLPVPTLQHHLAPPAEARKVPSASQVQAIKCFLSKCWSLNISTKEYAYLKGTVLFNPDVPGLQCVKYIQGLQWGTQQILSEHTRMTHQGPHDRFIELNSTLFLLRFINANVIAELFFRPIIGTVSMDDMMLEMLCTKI
SMARCA2 conf: SMARCA2 activation, confirmation screen | shares compounds with SMARCA2 act | MG213 cells, MMTV-luciferase with dexamethasone, luminescence, overnight; MG213 cells expressing E1A, Rb sequestered; DMSO wells 0%, reference activator 100% | activation, % at 9.1 µM | actives 30% (n = 3,500);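 active = activation above its plate's cutoff, the mean activation of tested wells plus 3 SD, cut at about 7.9% in these data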
VP16 Luc act: GAL4-VP16 reporter activation counter-screen. shares compounds with SMARCA2 act. HEK293 GAL4-VP16 pG5luc reporter, luciferase luminescence; scaled: DMSO wells 0%, SAHA wells 100%. activation, % at 9.1 µM. actives 41% (n = 3,500). AID 686939;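 active = activation above the solvent-only control well mean plus 3 SD, averaged across control plates, cut at about 5.2% in these data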
* = called active by the depositor; . = no result given.

SMILES	ssDAF12 agonist	hcDAF-12 act	hgDAF12 agonist	DAX1 inh-1	SMARCA2 act	DAX1 inh-2	SMARCA2 conf	VP16 Luc act
CNc1cc(C)nc(N2CCOCC2)n1	-0.2	1.9	7.5	3.0	8.7*	-0.8	-1.1	0.7
Cn1c(C(=O)N2CCN(Cc3ccccc3)CC2)cc2c(=O)n(C)c3ccccc3c21	-1.4	0.1	-0.3	1.8	8.9*	-0.4	3.8	0.5
O=C1Nc2c(ccc(Cl)c2Cl)C(=O)C1(F)c1ccccc1 (configuration not stated)	-1.1	1.3	0.8	1.1	8.3*	0.9	-3.2	-0.1
O=C(/C=C/Nc1cccc(C(F)(F)F)c1)c1ccco1	-0.2	4.6	8.3	1.1	8.7*	0.5	9.2*	8.5*
C/C(=N\NC(=S)Nc1ccccc1C)C1Cc2ccccc2C(=O)O1 (configuration not stated)	-1.4	2.4	7.7	0.7	4.0	-2.5	.	.
C/C(CCc1ccc2c(c1)OCO2)=N\N=C1\NC(=O)CC(C(=O)Nc2ccc(Cl)cc2)S1 (configuration not stated)	-1.3	-0.5	-5.3	-0.7	11.4*	0.5	-4.9	0.5
CCCCN1CC(COCc2ccccc2)Oc2cccc(NCc3cc(OC)c(OC)c(OC)c3)c2S1(=O)=O (configuration not stated)	-1.3	-1.5	-3.7	-3.7	-2.5	.	.	.
O=C1NC(=S)S/C1=C\C=C\c1ccc([N+](=O)[O-])o1	-1.1	-1.3	-5.5	-1.9	24.0*	-0.7	-15.5	3.2
O=C(O)[C@@H]1[C@@H]2C[C@@H]2CN1c1ncccc1[N+](=O)[O-]	-0.6	-1.9	-2.7	-0.4	9.9*	3.3	1.6	0.2
COc1ccc(C2Nc3ccccc3C(=O)N2c2ccc(C)cc2)cc1Cn1cc([N+](=O)[O-])cn1 (configuration not stated)	-0.8	3.6	7.2	1.7	9.8*	1.6	2.4	7.4*
CCOC(=O)N1CCN(C(=O)C[C@@H]2C(=O)N3CCCC4=C3[C@@]2(C(=O)OCC)CCC4)CC1	-1.2	-0.5	1.1	-0.1	-0.2	.	.	.
CCC(=O)Nc1ccc(N2CCC(C)CC2)cc1	-1.3	1.8	3.5	0.2	9.6*	1.3	4.3	4.0
COc1ccc(C(=O)N2CCCC(O)C2)cc1OC1CCN(C(C)C)CC1 (configuration not stated)	0.0	2.0	1.6	-0.3	8.2*	0.0	3.6	1.5
O=c1c2ccccc2n(Cc2ccno2)n1[C@@H](Cc1ccccc1)Cn1cc(-c2ccc(-c3ccccc3)cc2)nn1	-1.1	-3.4	-4.7	-0.7	-5.7	.	.	.
CCN1CCCC1CNC(=O)c1cc2c(-c3cccc(OC)c3)nn(C)c2s1 (configuration not stated)	0.6	3.9	2.3	1.3	4.0	0.1	.	.
COc1ccccc1N1CCN(C(=O)C2CCN(S(=O)(=O)c3ccc(F)cc3)CC2)CC1	-1.3	0.0	-2.1	-0.7	8.8*	-0.2	1.4	0.1
Cc1c(NC(=O)C2CC(c3c(F)cccc3Cl)=NO2)c(=O)n(-c2ccccc2)n1C (configuration not stated)	-1.9	-2.8	-0.8	0.5	8.4*	1.8	0.2	-0.6
N#Cc1ccc(/C=C\c2nccc3c2[nH]c2ccccc23)cc1	0.3	3.7	2.9	-1.7	9.9*	-1.8	10.2*	-1.5
COc1ccc(C2=NN(S(=O)(=O)c3ccccc3)C(c3ccccc3)C2)cc1 (configuration not stated)	-1.4	0.2	0.4	0.2	-3.4	0.9	.	.
S=C(N=Nc1ccccc1)NNc1ccccc1	0.1	11.3*	12.5*	3.2	10.3*	3.2	13.7*	7.7*
O=C(NCc1ccccc1)c1cc(-c2cccs2)on1	-0.9	1.2	5.3	1.3	-0.3	1.9	.	.
FC(F)(F)Oc1cccc(Cn2ccc3ccc(-c4ccc5ccn(Cc6ccccc6)c5c4)cc32)c1	-0.6	1.1	1.1	0.0	-2.6	.	.	.
COc1ccccc1NC(=O)c1c[nH]c2ccccc12	0.2	3.5	5.0	0.8	10.0*	4.2	3.7	3.9
CCCCn1c(N)c(N(C)C(=O)c2cc3c(s2)CCCCC3)c(=O)[nH]c1=O	-0.9	0.4	0.5	1.9	8.5*	0.1	-0.5	1.4
CCCC(=O)Nc1nnc(-c2ccc3c(c2)OCCO3)o1	-1.8	2.1	5.7	2.0	10.3*	0.2	6.1	4.2
SMILES	ssDAF12 agonist	hcDAF-12 act	hgDAF12 agonist	DAX1 inh-1	SMARCA2 act	DAX1 inh-2	SMARCA2 conf	VP16 Luc act
COc1ccc(-c2nnc(-c3ccccc3)o2)cc1OC	-0.2	1.4	10.5*	2.3	8.4*	2.5	6.4	11.7*
O=[N+]([O-])c1cccc(-c2noc(-c3cccs3)n2)c1	-1.4	-0.5	4.1	0.2	10.7*	2.9	4.5	4.0
Cc1cccc(NC(=O)c2ccc([N+](=O)[O-])o2)n1	-0.8	-0.6	-2.2	-2.5	11.4*	-2.2	15.1*	2.8
CCSc1nnc(NC(=O)c2cc(C)oc2C)s1	-0.3	1.5	9.7	1.6	0.3	2.5	.	.
CC(=O)Nc1cccc(NC(=O)C2CC(=O)N(c3ccc(C)cc3)C2)c1 (configuration not stated)	-2.2	-0.1	0.2	-0.6	9.5*	1.5	3.3	0.1
COc1cc(OCc2ccccc2)c2c(CCC(=O)O)cc(=O)oc2c1	-1.5	-1.7	7.1	0.4	8.5*	0.8	-2.5	0.6
Cc1nc2ccc(NC(=O)c3ccc(F)cc3Cl)cc2c(=O)[nH]1	-1.2	-3.0	-0.4	-1.3	-2.6	.	.	.
O=C(NC1CC[C@@]23CCCN2C(=O)CCC[C@H]3C1)c1ccccc1 (some centres not stated)	-0.8	-1.0	-0.1	.	.	.	.	.
COCC(=O)Nc1nc(-c2ccc(-c3ccccc3)cc2)cs1	-1.1	-0.1	3.5	-0.2	-0.1	2.0	.	.
N#Cc1c(NC(=O)CSC2=NCCS2)sc2c1CCCC2	-1.5	-0.6	1.2	0.1	-2.6	-0.6	.	.
O=C(CSc1nnc(Cn2c(=O)sc3ccccc32)n1CCc1ccccc1)N1CCCC1	-1.7	0.8	-2.8	0.9	0.5	0.7	.	.
C[C@H]1[C@H](NC(=O)c2ccc(Cl)c(Cl)c2)CC[C@@]23CCCN2C(=O)CCC[C@@H]13	-1.4	-2.3	-1.1	.	.	.	.	.
Cc1cccn2c(=O)c3cc(C(=O)NC4CCCC4)c(=N)n(C4CCCCC4)c3nc12	-1.0	-0.1	-1.3	0.2	8.2*	0.3	8.3*	-1.1
CN(CC(=O)NCc1ccncc1)S(=O)(=O)c1ccc(Cl)cc1	-1.5	0.9	1.0	-0.1	0.8	1.2	.	.

Compound activity from PubChem BioAssay.
